# PubChem BioAssay (NCATS)
# Unmarked numbers belong to inactive results. Results filed as inconclusive are left out. Entries that show only a call come without a potency. Active and inactive are the calls of the source. The call rests on the fitted dose curve; in most records, active means well fitted curve in the direction sought with a large enough effect; inconclusive means small, poorly fitted or top-dose-only effect, or another doubt; inactive means no such curve, though single readings can be large; an effect the other way counts as inactive or inconclusive.
# Tests used:
# [1] = target: Glutathione peroxidase 1 (Homo sapiens) (UniProt P07203); test: Primary qHTS Assay for Inhibitors of Recombinant Selenoprotein Glutathione Peroxidase 1 (GPX1) (AID 1845191); further: nearly all actives have a fitted effect of over 65% in size
# Glutathione peroxidase 1 (Homo sapiens), sequence (P07203 whole entry, looked up): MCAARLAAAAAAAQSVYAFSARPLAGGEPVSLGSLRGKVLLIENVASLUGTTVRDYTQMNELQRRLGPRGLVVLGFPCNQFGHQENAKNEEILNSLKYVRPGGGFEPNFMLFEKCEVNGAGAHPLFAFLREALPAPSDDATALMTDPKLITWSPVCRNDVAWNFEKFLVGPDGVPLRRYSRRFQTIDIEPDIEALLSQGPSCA
# Outline: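 10 nM GPX1 + cpd, 30 min RT; start w/ 1 mM GSH, 0.5 mM cumene hydroperoxide, 0.5 mM NADPH, 100 nM GR, 0.01% BSA; buffer 50 mM Tris-HCl pH 7.5, 2 mM EDTA, 150 mM NaCl; Fl 340/450, 0 & 15 min.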
# [2] = target: Phospholipid hydroperoxide glutathione peroxidase GPX4 (Homo sapiens) (UniProt P36969); test: Primary qHTS Assay for Inhibitors of Recombinant Selenoprotein Glutathione Peroxidase 4 (GPX4) (AID 1845192); further: series mostly up to about 50 µM; nearly all actives have a fitted effect of over 65% in size
# Phospholipid hydroperoxide glutathione peroxidase GPX4 (Homo sapiens), sequence (P36969 whole entry, looked up): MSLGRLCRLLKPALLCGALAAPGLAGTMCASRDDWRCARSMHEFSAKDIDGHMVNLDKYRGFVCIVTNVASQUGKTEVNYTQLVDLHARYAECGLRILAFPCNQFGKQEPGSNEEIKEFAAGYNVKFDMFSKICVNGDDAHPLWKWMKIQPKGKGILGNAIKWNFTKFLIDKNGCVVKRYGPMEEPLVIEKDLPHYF
# Outline: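 NADPH consumption, followed by fluorescence at 340/450 nm between 0 and 15 min, reports GPX4 activity via coupled glutathione reductase (100 nM). Enzyme 200 nM was pre-exposed to compound 30 min; 0.5 mM cumene hydroperoxide and 1 mM GSH served as substrates.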
# [3] = target: Luciferin 4-monooxygenase (Photinus pyralis) (UniProt P08659); test: Primary firefly luciferase (FLuc) qHTS assay for identification of artifact compounds. (AID 1845220); further: nearly all actives have a fitted effect of over 60% in size; further: potency means the concentration at half of the fitted maximal effect; on activity change, negative = inhibition: series mostly up to about 54 µM
# Outline: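 Compounds sat 15 min at room temperature with 10 uM luciferin and 10 uM ATP (pH 7.6 Tris acetate). Firefly luciferase (10 nM final) was then added, and luminescence was read 5 min later. Data normalized to no-enzyme and DMSO controls were Hill-fitted.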
# [4] = Primary fluorescence-based thiol-reactive (MSTI) qHTS assay for identification of artifact compounds. (AID 1845221); further: nearly all actives have a fitted effect of over 65% in size; further: potency means the concentration at half of the fitted maximal effect;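 on activity change, negative = thiol reactive: series mostly up to about 54 µM; thiol-reactive compounds lower the probe fluorescence signal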
# Outline: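 A multi-concentration qHTS design tested compounds against 4 uM MSTI, pH 7.4 phosphate-buffered saline. Plates were protected from light for 1 h at room temperature before imaging fluorescence.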
# [5] = system: Nanoluciferase (engineered Oplophorus gracilirostris luciferase); test: Primary Nanoluciferase (NLuc) qHTS assay for identification of artifact compounds. (AID 1845222); further: series mostly up to about 54 µM
# Outline: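 Luminescence from secreted NLuc (filtered, 1:55-diluted S16 cell medium) read 5 min after Nano-Glo substrate; compounds preincubated 15 min, RT. Hill fits of inhibition normalized to DMSO and no-enzyme.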
# [6] = Primary redox qHTS assay for identification of artifact compounds. (AID 1845223)
# Outline: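 Amplex Red (25 uM) and HRP (250 mU/mL) in HBSS, with compounds for 15 min, then 250 uM DTT for 30 min, room temperature, dark. Fluorescence 525/598 nm read; normalized to DMSO and 10 uM DA3003; Hill fit.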
smiles,measurement,setting,value
C[C@@H]1O[C@@H](O[C@H]2[C@H](O)[C@@H](O)[C@H](OC3CCC4(C)C5CCC(C)(C(CO)OC6OC(CO)C(O)C(O)C6O)CC5=CCC4C3(C)C)O[C@@H]2CO)[C@H](O)[C@H](O)[C@H]1O (stereo partly drawn),Potency,[1],inactive
same,Potency,[2],inactive
same,Potency,[3],inactive
same,Potency,[4],inactive
same,Potency,[5],inactive
same,Potency,[6],inactive
C/C=C(\C)C(=O)O[C@@H]1CC2[C@@H](CC=C3C[C@@H](O[C@H]4C[C@H](OC)[C@H](O[C@H]5C[C@H](OC)[C@H](O[C@@H]6O[C@H](C)[C@@H](O[C@H]7C[C@H](OC)[C@H](O[C@@H]8O[C@H](CO)[C@@H](O)[C@H](O)[C@H]8O)[C@@H](C)O7)[C@H](OC)[C@H]6O)[C@@H](C)O5)[C@@H](C)O4)CC[C@@]32C)[C@@]2(O)CC[C@H](C(C)=O)[C@@]12C (stereo partly drawn),outcome,[1],inactive [at 9.52 µM]
same,"activity change, negative = inhibition",[2],-6.94% [at 9.73 µM]
same,outcome,[3],inactive [at 11.6 µM]
same,"activity change, negative = thiol reactive",[4],14.5% [at 11.5 µM]
same,"activity, negative = inhibition",[5],2.98% [at 11.6 µM]
CC1=CC(=O)CC(C)(CO)C1(O)/C=C/C(C)O[C@@H]1O[C@H](CO)[C@@H](O)[C@H](O)[C@H]1O (stereo partly drawn),Potency,[1],inactive
same,Potency,[2],inactive
same,Potency,[3],inactive
same,Potency,[4],10.3 µM (active)
same,Potency,[5],inactive
same,Potency,[6],inactive
Cn1ncnc1COc1nn2c(-c3cc(F)ccc3F)nnc2cc1C(C)(C)C,Potency,[1],inactive
same,Potency,[2],inactive
same,Potency,[3],inactive
same,Potency,[4],inactive
same,Potency,[5],inactive
same,Potency,[6],inactive
C/C=C1\[C@H](O[C@@H]2O[C@H](CO)[C@@H](O)[C@H](O)[C@H]2O)OC=C(C(=O)OC)[C@H]1CC(=O)OC[C@H]1O[C@@H](OCCc2ccc(O)cc2)[C@H](O)[C@@H](O)[C@@H]1O,Potency,[1],inactive
same,Potency,[2],inactive
same,Potency,[3],inactive
same,Potency,[4],2.24 µM (active)
same,Potency,[5],inactive
same,Potency,[6],inactive
COc1cc(/C=C/C(=O)O[C@H]2[C@H](O)[C@@H](CO)O[C@@]2(CO)O[C@H]2O[C@H](CO)[C@@H](O)[C@H](O)[C@H]2O)ccc1O,Potency,[1],inactive
same,Potency,[2],inactive
same,Potency,[3],inactive
same,Potency,[4],inactive
same,Potency,[5],inactive
same,Potency,[6],inactive
Oc1ccc2nc(CN3CCC(Cc4ccccc4F)CC3)[nH]c2c1,Potency,[1],inactive
same,Potency,[2],inactive
same,Potency,[3],inactive
same,Potency,[4],inactive
same,Potency,[5],inactive
same,Potency,[6],inactive
CC1CCC2(C(=O)O)CCC3(C)C(=CCC4C5(C)CCC(OC(=O)/C=C/c6ccccc6)C(C)(C)C5CCC43C)C2C1C (stereo not drawn),Potency,[1],inactive
same,Potency,[2],inactive
same,Potency,[3],inactive
same,Potency,[4],inactive
same,Potency,[5],inactive
same,Potency,[6],inactive
O=C(Nc1ccc(S(=O)(=O)C(F)(F)F)cc1)C1=CCN(c2ncccc2C(F)(F)F)CC1,Potency,[1],inactive
same,Potency,[2],inactive
same,Potency,[3],inactive
same,Potency,[4],inactive
same,Potency,[5],inactive
same,Potency,[6],inactive
CC1OC(OC2C(C)OC(OC3C(OC(=O)C45CCC(C)(C)CC4C4=CCC6C7(C)CCC(OC8OC(C(=O)O)C(O)C(O)C8OC8OC(CO)C(O)C(OC9OC(C)C(O)C(O)C9O)C8O)C(C)(CO)C7CCC6(C)C4(C)CC5)OC(CO)C(O)C3O)C(O)C2O)C(O)C(O)C1O (stereo not drawn),"activity, negative = inhibition",[1],-14% [at 9.52 µM]
same,"activity change, negative = inhibition",[2],-14.3% [at 9.73 µM]
same,"activity change, negative = inhibition",[3],-4.3% [at 11.6 µM]
same,"activity change, negative = thiol reactive",[4],122% [at 11.5 µM]
same,"activity, negative = inhibition",[5],2.74% [at 11.6 µM]
C[C@H](NC(c1cccc(C[P+](=O)O)c1)[C@H](C)O)c1ccc(Cl)c(Cl)c1 (stereo partly drawn),Potency,[1],inactive
same,Potency,[2],inactive
same,Potency,[3],inactive
same,Potency,[4],inactive
same,Potency,[5],inactive
same,Potency,[6],inactive
CC(C)(C#N)c1ccc(N2C(=O)OCc3cnc4ccc(-c5cnc6ccccc6c5)cc4c32)cc1,Potency,[1],inactive
same,Potency,[2],inactive
same,Potency,[3],inactive
same,Potency,[4],inactive
same,Potency,[5],inactive
same,Potency,[6],inactive
CC(=O)c1c(O)cc(O[C@@H]2O[C@H](CO)[C@@H](O)[C@H](O)[C@H]2O)cc1O,Potency,[1],inactive
same,Potency,[2],inactive
same,Potency,[3],inactive
same,Potency,[4],4.14 µM (active)
same,Potency,[5],inactive
same,Potency,[6],inactive
N#Cc1cc(F)cc(-c2nc(-c3ccccn3)no2)c1,Potency,[1],inactive
same,Potency,[2],inactive
same,Potency,[3],7.57 µM (active)
same,Potency,[4],inactive
same,Potency,[5],inactive
same,Potency,[6],inactive
CC1(C)CCC[C@]2(C)[C@H]3CC(=O)O[C@]3(C)CC[C@@H]12,Potency,[1],inactive
same,Potency,[2],inactive
same,Potency,[3],inactive
same,Potency,[4],inactive
same,Potency,[5],inactive
same,Potency,[6],inactive
CC1(C)CC(=O)C2=C(C1)NC(=S)NC2c1cccc(O)c1 (stereo not drawn),Potency,[1],inactive
same,Potency,[2],inactive
same,Potency,[3],inactive
same,Potency,[4],inactive
same,Potency,[5],inactive
same,Potency,[6],inactive
COc1cc(O)cc(C)c1C(=O)O[C@H]1[C@@H](OC(C)=O)[C@H](n2ccc(=O)[nH]c2=O)O[C@@H]1CO,Potency,[1],inactive
same,Potency,[2],inactive
same,Potency,[3],inactive
same,Potency,[4],inactive
same,Potency,[5],inactive
same,Potency,[6],inactive
C=C(C(=O)O)C1CC2=C(C)CCCC2(C)C[C@@H]1O (stereo partly drawn),Potency,[1],inactive
same,Potency,[2],inactive
same,Potency,[3],inactive
same,Potency,[4],inactive
same,Potency,[5],inactive
same,Potency,[6],inactive
OCCc1ccc(O[C@@H]2O[C@H](CO)[C@@H](O)[C@H](O)[C@H]2O)cc1,Potency,[1],inactive
same,Potency,[2],inactive
same,Potency,[3],inactive
same,Potency,[4],inactive
same,Potency,[5],inactive
same,Potency,[6],inactive
Nc1ncnc2c1ncn2CCNCCCCCO,Potency,[1],inactive
same,Potency,[2],inactive
same,Potency,[3],inactive
same,Potency,[4],inactive
same,Potency,[5],inactive
same,Potency,[6],inactive
